Here are results for six compounds from ChEMBL document CHEMBL1961873, “Compounds: GSK PKIS; Assays: Nanosyn kinase panel” (2012).

Each structure is given as a SMILES string.

Broadly, the inhibition is the change of the read-out against control, counted positive when it falls.

The subject of experiment [1] is Proto-oncogene tyrosine-protein kinase receptor Ret (Homo sapiens), P07949 [Y791F]. The settings on record: at 1 µM.
Experiment [2] addresses Macrophage-stimulating protein receptor (Homo sapiens) (UniProt Q04912). The settings on record: at 0.1 µM.
The target is the same in experiment [3]. The conditions noted are these: at 1 µM.
In experiment [4] the target is Proto-oncogene tyrosine-protein kinase ROS (Homo sapiens) (UniProt P08922). The settings on record: at 0.1 µM.
Experiment [5] has the same target. The conditions noted are these: at 1 µM.
Experiment [6] concerns the target Proto-oncogene tyrosine-protein kinase Src (Homo sapiens) (UniProt P12931). The conditions noted are these: at 0.1 µM.
For experiment [7] the target is unchanged. The settings on record: at 1 µM.
Experiment [8] deals with Tyrosine-protein kinase Srms (Homo sapiens) (UniProt Q9H3Y6). The conditions noted are these: at 0.1 µM.
Experiment [9] has the same target. The conditions noted are these: at 1 µM.
For experiment [10], the target named is Tyrosine-protein kinase SYK (Homo sapiens) (UniProt P43405). The conditions noted are these: at 0.1 µM.
For experiment [11] the target is unchanged. The conditions noted are these: at 1 µM.
Experiment [12] deals with T1, Tyrosine-protein kinase Tec (Homo sapiens) (UniProt P42680).
T1 sequence (whole entry): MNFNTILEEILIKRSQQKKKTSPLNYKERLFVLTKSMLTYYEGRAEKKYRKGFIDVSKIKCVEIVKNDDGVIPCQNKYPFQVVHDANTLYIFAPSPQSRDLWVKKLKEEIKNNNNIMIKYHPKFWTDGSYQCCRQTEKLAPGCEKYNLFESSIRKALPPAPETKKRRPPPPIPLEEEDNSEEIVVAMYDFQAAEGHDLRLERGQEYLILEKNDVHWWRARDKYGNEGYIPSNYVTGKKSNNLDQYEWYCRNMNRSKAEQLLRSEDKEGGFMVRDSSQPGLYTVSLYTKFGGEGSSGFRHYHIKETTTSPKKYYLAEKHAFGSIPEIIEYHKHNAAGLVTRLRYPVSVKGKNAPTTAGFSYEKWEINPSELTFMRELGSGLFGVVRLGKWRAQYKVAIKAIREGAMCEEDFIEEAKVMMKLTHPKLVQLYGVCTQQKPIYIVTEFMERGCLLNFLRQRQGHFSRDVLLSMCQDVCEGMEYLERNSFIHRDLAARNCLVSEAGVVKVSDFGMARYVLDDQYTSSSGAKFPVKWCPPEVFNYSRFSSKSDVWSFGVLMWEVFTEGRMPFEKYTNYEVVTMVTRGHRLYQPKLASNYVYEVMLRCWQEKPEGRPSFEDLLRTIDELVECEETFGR
The conditions noted are these: at 0.1 µM.

Experiment [13] concerns the target T1, Tyrosine-protein kinase Tec (Homo sapiens). The conditions noted are these: at 1 µM.
In experiment [14] the target is Angiopoietin-1 receptor (Homo sapiens) (UniProt Q02763). The conditions noted are these: at 0.1 µM.
For experiment [15] the target is unchanged. The conditions noted are these: at 1 µM.
The target of experiment [16] is T2, Non-receptor tyrosine-protein kinase TNK1 (Homo sapiens) (UniProt Q13470).
T2 sequence (whole entry): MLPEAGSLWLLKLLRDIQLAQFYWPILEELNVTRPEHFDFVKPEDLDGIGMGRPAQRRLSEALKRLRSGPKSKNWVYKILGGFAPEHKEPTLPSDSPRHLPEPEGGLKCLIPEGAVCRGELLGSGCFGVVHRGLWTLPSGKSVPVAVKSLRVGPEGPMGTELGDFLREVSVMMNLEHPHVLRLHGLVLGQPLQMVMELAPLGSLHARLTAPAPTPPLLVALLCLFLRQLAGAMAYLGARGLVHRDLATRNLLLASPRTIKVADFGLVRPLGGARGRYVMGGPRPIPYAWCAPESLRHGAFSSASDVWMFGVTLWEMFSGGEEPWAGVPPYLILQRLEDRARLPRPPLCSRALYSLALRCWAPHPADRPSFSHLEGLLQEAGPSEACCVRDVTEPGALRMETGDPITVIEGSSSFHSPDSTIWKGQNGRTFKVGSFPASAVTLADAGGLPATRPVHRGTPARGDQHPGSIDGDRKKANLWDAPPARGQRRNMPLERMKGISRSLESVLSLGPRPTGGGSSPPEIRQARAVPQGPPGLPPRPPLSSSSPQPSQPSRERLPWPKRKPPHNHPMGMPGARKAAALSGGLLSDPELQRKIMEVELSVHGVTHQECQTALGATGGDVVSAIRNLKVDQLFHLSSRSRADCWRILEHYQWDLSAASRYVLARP
The conditions noted are these: at 0.1 µM.

The target in experiment [17] is T2, Non-receptor tyrosine-protein kinase TNK1 (Homo sapiens). The settings on record: at 1 µM.
Experiment [18] concerns the target Activated CDC42 kinase 1 (Homo sapiens) (UniProt Q07912). The conditions noted are these: at 0.1 µM.
Experiment [19] shares this target. The settings on record: at 1 µM.
Experiment [20] has as its target High affinity nerve growth factor receptor (Homo sapiens) (UniProt P04629). The settings on record: at 0.1 µM.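 Further: each value is a mean of replicate percent inhibition readings against TRKA kinase.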

Chain of Angiopoietin-1 receptor (Homo sapiens) (Q02763 whole entry): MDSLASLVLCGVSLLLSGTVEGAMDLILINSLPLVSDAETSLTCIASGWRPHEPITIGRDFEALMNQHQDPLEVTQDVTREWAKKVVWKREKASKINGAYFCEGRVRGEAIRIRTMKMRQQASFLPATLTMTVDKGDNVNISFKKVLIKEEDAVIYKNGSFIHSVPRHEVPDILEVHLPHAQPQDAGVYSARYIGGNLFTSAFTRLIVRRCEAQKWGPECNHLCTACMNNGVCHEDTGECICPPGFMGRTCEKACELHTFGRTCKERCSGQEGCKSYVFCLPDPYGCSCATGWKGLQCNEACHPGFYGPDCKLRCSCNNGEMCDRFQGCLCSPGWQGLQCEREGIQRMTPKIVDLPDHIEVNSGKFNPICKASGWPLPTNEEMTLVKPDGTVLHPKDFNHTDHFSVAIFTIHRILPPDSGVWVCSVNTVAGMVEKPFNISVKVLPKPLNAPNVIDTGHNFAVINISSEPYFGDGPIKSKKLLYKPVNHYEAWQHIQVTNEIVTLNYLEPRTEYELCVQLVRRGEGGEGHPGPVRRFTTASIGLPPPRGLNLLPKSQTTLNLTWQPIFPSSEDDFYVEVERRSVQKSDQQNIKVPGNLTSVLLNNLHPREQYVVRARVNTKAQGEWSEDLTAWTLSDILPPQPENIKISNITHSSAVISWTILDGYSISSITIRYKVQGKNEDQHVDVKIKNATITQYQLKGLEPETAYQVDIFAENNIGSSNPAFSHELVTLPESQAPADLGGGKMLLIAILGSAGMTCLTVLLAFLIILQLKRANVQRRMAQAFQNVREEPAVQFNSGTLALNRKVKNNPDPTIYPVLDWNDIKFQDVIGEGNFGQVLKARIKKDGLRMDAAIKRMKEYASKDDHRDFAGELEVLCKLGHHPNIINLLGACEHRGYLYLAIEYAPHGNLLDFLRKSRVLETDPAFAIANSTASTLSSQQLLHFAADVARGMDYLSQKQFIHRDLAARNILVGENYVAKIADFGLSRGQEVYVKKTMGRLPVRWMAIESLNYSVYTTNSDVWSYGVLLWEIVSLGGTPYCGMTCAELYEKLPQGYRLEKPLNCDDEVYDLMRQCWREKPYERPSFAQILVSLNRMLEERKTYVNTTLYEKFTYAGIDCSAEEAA
Chain of Proto-oncogene tyrosine-protein kinase ROS (Homo sapiens) (P08922 whole entry): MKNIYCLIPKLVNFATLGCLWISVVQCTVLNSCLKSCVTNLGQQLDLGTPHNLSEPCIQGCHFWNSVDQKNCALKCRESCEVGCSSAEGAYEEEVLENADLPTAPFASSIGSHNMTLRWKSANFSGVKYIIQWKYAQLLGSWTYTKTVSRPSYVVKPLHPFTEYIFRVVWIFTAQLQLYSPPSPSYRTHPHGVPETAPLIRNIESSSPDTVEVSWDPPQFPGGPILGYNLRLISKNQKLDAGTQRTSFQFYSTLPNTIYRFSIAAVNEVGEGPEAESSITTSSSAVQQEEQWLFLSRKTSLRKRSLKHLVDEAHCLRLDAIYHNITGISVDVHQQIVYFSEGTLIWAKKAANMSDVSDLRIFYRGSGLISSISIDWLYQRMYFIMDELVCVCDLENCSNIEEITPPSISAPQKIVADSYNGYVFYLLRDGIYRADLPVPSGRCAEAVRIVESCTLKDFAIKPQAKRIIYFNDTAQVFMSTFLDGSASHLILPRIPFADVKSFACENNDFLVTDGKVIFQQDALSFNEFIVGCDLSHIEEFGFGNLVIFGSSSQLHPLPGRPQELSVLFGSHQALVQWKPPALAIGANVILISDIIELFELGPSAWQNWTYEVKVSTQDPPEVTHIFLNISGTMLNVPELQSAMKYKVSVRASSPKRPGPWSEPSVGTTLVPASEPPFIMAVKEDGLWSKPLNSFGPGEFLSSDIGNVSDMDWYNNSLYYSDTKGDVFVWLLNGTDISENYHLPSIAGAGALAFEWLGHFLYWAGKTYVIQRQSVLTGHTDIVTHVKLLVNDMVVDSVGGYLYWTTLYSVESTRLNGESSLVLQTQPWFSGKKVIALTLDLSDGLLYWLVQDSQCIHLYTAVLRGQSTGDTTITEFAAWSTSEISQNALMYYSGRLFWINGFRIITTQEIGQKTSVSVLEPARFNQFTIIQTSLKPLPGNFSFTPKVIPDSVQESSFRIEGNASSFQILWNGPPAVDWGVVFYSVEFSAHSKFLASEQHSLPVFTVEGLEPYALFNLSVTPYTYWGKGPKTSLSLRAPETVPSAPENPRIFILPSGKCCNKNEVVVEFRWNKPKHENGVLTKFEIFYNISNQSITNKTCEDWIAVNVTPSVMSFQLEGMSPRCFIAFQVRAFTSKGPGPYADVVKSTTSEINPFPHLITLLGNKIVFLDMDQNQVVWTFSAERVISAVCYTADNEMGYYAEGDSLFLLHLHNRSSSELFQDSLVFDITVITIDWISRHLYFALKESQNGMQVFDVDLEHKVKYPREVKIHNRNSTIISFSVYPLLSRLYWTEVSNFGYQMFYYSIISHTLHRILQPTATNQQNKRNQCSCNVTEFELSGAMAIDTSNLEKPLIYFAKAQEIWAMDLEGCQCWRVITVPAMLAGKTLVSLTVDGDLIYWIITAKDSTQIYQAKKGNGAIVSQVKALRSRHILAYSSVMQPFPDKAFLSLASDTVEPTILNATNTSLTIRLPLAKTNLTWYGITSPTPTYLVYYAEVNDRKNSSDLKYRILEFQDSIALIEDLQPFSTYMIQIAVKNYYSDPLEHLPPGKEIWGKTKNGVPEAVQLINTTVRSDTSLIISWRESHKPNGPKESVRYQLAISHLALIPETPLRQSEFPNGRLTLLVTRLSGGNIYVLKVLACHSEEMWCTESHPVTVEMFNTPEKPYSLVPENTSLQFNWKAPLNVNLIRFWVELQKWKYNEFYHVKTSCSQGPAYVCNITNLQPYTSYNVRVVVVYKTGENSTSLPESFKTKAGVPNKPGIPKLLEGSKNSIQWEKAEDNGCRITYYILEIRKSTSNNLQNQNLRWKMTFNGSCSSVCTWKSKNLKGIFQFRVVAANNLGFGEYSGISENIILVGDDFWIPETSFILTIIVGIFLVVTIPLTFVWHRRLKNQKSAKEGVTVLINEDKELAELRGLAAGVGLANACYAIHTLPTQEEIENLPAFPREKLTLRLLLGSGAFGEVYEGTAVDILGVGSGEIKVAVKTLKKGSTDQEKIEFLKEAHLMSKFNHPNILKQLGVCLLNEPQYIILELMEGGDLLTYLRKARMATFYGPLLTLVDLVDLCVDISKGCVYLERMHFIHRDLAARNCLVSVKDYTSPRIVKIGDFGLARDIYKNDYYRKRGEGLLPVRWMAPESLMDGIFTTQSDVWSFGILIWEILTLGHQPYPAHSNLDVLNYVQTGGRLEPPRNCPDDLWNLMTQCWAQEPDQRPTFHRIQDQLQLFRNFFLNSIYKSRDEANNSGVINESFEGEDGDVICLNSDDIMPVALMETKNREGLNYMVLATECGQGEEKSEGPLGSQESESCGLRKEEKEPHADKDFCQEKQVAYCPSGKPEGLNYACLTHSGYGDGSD
Chain of Tyrosine-protein kinase Srms (Homo sapiens) (Q9H3Y6 whole entry): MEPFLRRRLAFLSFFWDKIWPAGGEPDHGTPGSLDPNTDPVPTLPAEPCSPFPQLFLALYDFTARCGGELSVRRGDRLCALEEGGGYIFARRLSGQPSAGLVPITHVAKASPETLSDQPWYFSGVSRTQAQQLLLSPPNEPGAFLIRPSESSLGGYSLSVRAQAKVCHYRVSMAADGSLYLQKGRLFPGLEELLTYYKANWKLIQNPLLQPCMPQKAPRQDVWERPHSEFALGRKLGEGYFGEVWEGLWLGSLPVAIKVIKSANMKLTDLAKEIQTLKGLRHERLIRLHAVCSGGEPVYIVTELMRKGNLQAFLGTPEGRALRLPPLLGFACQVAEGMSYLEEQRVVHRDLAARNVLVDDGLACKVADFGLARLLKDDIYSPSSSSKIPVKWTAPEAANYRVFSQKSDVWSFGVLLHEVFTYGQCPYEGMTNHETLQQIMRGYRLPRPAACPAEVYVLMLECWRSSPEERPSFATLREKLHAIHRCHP
Chain of Proto-oncogene tyrosine-protein kinase receptor Ret (Homo sapiens), P07949 [Y791F] (P07949 whole entry Y791F): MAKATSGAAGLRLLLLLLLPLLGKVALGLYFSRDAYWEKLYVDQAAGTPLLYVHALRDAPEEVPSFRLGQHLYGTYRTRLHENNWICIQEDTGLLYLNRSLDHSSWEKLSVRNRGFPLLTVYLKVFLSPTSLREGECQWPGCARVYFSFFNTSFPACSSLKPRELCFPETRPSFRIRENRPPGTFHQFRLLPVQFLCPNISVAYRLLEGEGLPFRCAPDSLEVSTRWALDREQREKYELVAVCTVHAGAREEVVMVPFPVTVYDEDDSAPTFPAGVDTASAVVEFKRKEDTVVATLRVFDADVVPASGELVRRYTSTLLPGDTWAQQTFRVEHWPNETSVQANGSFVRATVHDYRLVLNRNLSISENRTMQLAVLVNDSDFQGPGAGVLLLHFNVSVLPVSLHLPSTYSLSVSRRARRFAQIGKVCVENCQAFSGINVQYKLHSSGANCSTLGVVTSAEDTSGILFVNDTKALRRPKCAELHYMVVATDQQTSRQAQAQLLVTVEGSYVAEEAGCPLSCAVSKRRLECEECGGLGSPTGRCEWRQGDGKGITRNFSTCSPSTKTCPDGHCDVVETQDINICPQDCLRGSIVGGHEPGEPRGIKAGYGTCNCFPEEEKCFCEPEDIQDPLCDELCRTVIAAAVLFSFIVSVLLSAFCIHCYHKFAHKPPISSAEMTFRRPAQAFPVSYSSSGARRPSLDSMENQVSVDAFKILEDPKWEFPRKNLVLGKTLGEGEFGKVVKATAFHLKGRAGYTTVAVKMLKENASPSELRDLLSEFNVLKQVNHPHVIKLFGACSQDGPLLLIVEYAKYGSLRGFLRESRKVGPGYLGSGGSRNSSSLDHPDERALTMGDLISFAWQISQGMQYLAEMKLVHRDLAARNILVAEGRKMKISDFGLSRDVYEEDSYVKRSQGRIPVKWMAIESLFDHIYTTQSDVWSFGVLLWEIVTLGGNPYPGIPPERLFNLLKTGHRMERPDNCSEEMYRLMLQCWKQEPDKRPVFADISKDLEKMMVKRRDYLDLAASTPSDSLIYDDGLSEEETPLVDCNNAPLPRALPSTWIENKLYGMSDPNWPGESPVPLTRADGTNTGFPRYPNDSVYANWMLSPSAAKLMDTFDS

As to `COc1cc(N2CCN(C(C)C)CC2)ccc1Nc1nc(Nc2cccc3ncccc23)c2cc[nH]c2n1`, the inhibition is 14.2% in experiment [1]; -0.12% in experiment [2]; 1.56% in experiment [3]; 7.82% in [4]; 45.3% in experiment [5]; 2% in experiment [6]. Also, the inhibition in experiment [7] was 0.42%; in experiment [8] it was 0.04%; in experiment [9] it was 0.63%; in experiment [10], -1.08%; in [11], -0.52%; in experiment [12] it was 0.93%. In addition, the inhibition in experiment [13] was -0.14%; in [14], 3.15%; in experiment [15], 7.32%; in [16] it was 0.11%; in [17], 22.3%; in experiment [18] it was 1.12%. For the same compound, the inhibition was 13.2% in [19] and 1.86% in [20].
Regarding `O=C(Nc1n[nH]c2nnc(-c3cccnc3)cc12)C1CC1`, the inhibition in experiment [1] was 3.64%; in [2] it was -2.07%; in experiment [3] it was -3.95%; in [4] it was -0.02%; in experiment [5], 1.38%; in experiment [6] it was 0.98%. Besides, the inhibition in experiment [7] turned out to be 2.5%; in [8], 2.39%; in [9], 0.54%; in [10], 1.35%; in [11], 0.88%; in experiment [12], 0.17%. The inhibition was 3.48% in [13]; 1.38% in experiment [14]; 1.88% in experiment [15]; -1.13% in experiment [16]; 0.09% in experiment [17]; 0.32% in experiment [18]. Further, the inhibition in [19] was found to be 1.68%; in [20], 0.12%.
Consider `Cn1c(-c2nonc2N)nc2cnccc21`, for which the inhibition in experiment [1] was 7.82%; in experiment [2], 5.57%; in experiment [3], -0.92%; in experiment [4], 2.77%; in experiment [5], 3.73%; in [6] it was -0.58%. Besides, the inhibition in [7] is 6.9%; in experiment [8] it was 0.1%; in experiment [9], 4.56%; in experiment [10], -1.4%; in experiment [11], 0.59%; in [12] it was 4.08%. For the same compound, the inhibition in [13] was 3.99%; in [14] it was 1.46%; in experiment [15], 2.07%; in experiment [16], 1.08%; in experiment [17], 0.76%; in experiment [18] it was 0.75%. For the same compound, the inhibition in experiment [19] turned out to be 0.19%; in [20], 1.03%.
As for `CS(=O)(=O)Nc1ccc(-c2ccc3c(NC(=O)C4CC4)n[nH]c3c2)cc1`, the inhibition is 6.93% in experiment [1]; 1.04% in experiment [2]; 7.91% in experiment [3]; 11.3% in [4]; 11.7% in experiment [5]; -4.32% in experiment [6]. Besides, the inhibition was 8.03% in experiment [7]; -0.44% in [8]; 0.5% in experiment [9]; -4.62% in [10]; -1.82% in experiment [11]; 3.96% in experiment [12]. In addition, the inhibition in experiment [13] worked out at 7.11%; in [14], 2.18%; in experiment [15], 10.9%; in [16], 2.68%; in experiment [17], 5.17%; in experiment [18] it was 1.26%. For the same compound, the inhibition came to 3.12% in experiment [19] and 2.98% in [20].
`CC1=C(C(=O)Nc2ccc3[nH]ncc3c2)C(c2ccc(F)cc2)N=C(c2ccc(C(F)(F)F)nc2)N1` (stereo not given): the inhibition was 43% in [1]; 7.5% in experiment [2]; 5.38% in [3]; 4.98% in experiment [4]; 14.9% in experiment [5]; -1.49% in experiment [6]. In addition, the inhibition in [7] turned out to be 9.03%; in experiment [8], 1.74%; in experiment [9] it was 1.21%; in experiment [10], 3.11%; in [11], 0.81%; in experiment [12], 3.03%. Moreover, the inhibition in experiment [13] stood at 7.4%; in experiment [14], 2.65%; in experiment [15], 2.49%; in experiment [16], 1.86%; in [17], 7.12%; in [18] it was 1.17%. Also, the inhibition came to 1.16% in experiment [19] and 4.01% in [20].
Regarding `N#Cc1ccc2c(-c3ccnc(NC4CC4)n3)c(-c3ccc(F)cc3)nn2c1`, the inhibition in experiment [1] was found to be 10.8%; in [2], 2.34%; in experiment [3] it was 0.41%; in experiment [4] it was 1.21%; in experiment [5], 1.91%; in experiment [6], 2.91%. Moreover, the inhibition in experiment [7] was 3.58%; in experiment [8] it was 0.49%; in experiment [9] it was -0.99%; in [10], 0.61%; in experiment [11], -1.91%; in experiment [12], -0.44%. For the same compound, the inhibition in [13] was 3.17%; in experiment [14], 1.54%; in experiment [15], 3.72%; in experiment [16], -0.18%; in experiment [17], 1.77%; in experiment [18], 0.77%. Further, the inhibition in experiment [19] is 1.6%; in experiment [20], -1.05%.
